The test system of experiment [1] is Falciformispora senegalensis CBS197.79. In words: growth relative to untreated control; higher = less inhibition, active = 20 or less. The essentials: (§1)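 Compound at 100 or 25 µM was applied for 7 days at 37 °C to hyphal fragments of M. mycetomatis MM55 or F. senegalensis CBS197.79 in 96-well plates. Fragments were suspended in colourless RPMI 1640 with L-glutamine and MOPS at 68–72% transmission at 660 nm, and viability was read with MTS (2 h, 490 nm) or resazurin (600 nm). Growth is reported as blank-corrected metabolic activity relative to the blank-corrected untreated growth control.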

Experiment [2] deals with Madurella mycetomatis MM55. The experiment is described as above. The essentials: as §1

Values without a mark were called inactive.

Turning to `c1ccc(CCc2nc3cccnc3n2C2CCN(C3CCN(Cc4ccccc4)CC3)CC2)cc1`, the growth is 86.3% in experiment [1] (25 µM), 49.8% in experiment [1] (100 µM), 63.2% in experiment [2] (25 µM) and 5.59% (active) in experiment [2] (100 µM).

Take `CC(=O)Oc1ccccc1C(=O)Nc1ncc([N+](=O)[O-])s1`: the growth in experiment [1] (25 µM) was 97.4%; in experiment [1] (100 µM) it was 104%; in experiment [2] (25 µM), 87.7%; in experiment [2] (100 µM) it was 95.6%.

Turning to `FC(F)(F)c1cc(Cl)cc(Nc2nc3cnc(NCC4CC4)nc3n2C2CCNCC2)c1`, the growth in experiment [1] (25 µM) is 95%; in experiment [1] (100 µM), 17.6% (active); in experiment [2] (25 µM), 53.7%; in experiment [2] (100 µM), 4.76% (active).

Take `NC1(c2ccc(-c3nc4ccn5c(O)nnc5c4cc3-c3ccccc3)cc2)CCC1`: the growth in experiment [1] (25 µM) is 104%; in experiment [1] (100 µM) it was 14% (active); in experiment [2] (25 µM) it was 79.3%; in experiment [2] (100 µM), 3.13% (active).

As for `CCCCN(CCCC)CC(O)c1cc(Cl)cc2c1-c1ccc(Cl)cc1/C2=C/c1ccc(Cl)cc1` (configuration not stated), the growth in experiment [1] (25 µM) is 98.7%; in experiment [1] (100 µM) it was 96.3%; in experiment [2] (25 µM), 107%; in experiment [2] (100 µM), 87.9%.

Turning to `N=C(N)Nc1ccc(C(=O)Oc2ccc3cc(C(=N)N)ccc3c2)cc1`, the growth in experiment [1] (25 µM) was 107%; in experiment [1] (100 µM), 66.5%; in experiment [2] (25 µM), 79.9%; in experiment [2] (100 µM), 72.3%.

In the case of `O=C(NC1CCNCC1)c1ccc(Nc2nccc(-c3ccc(Cl)cc3)n2)cc1`, the growth is 98% in experiment [1] (25 µM), 10% (active) in experiment [1] (100 µM), 37.4% in experiment [2] (25 µM) and 6.07% (active) in experiment [2] (100 µM).

`COc1ccc2nc3cc(Cl)ccc3c(Nc3cc(CN4CCCC4)c(O)c(CN4CCCC4)c3)c2n1`: the growth in experiment [1] (25 µM) was 107%; in experiment [1] (100 µM) it was 15% (active); in experiment [2] (25 µM), 76.3%; in experiment [2] (100 µM), 40%.

These data come from the supplement of paper PMC11172423.
